Reference: PubChem BioAssay (Tox21)
Where “and” joins values, the source holds several entries; their conditions need not be identical. Identical values can stand only once. Records with an inconclusive call do not appear. Calls of active or inactive are those of the source. The call rests on the fitted dose curve; in most records, active means well fitted inhibition curve with a large enough effect in the repeat runs; inconclusive means weak or mixed curves; inactive means no such curve, though single readings can be large or run the other way.

The molecules below were run against Cytochrome P450 2C9 (Homo sapiens) (UniProt P11712) (assay: Cytochrome P450 Family 2 Subfamily C Member 9 (CYP2C9) small molecule antagonists: luciferase reporter qHTS assay (AID 1671198; further: nearly all actives have a fitted effect of over 50% in size)). Conditions: P450-Glo CYP2C9 enzyme assay, luciferin luminescence; series mostly up to 53 µM; activity change, negative = inhibition: at the top concentration.
From the text: U.S. Tox21 Program National Center for Advancing Translational Sciences [NCATS] U.S. Environmental Protection Agency [EPA] National Institutes of Environmental Health Sciences [NIEHS] National Toxicology Program [NTP] U.S. Food and Drug Administration [FDA] Tox21 Assay Overview: Cytochrome P450 (CYP) enzymes are membrane-bound hemeproteins that play a key role in metabolism of drugs and xenobiotics. Evaluation of the effect of chemicals on CYP isozymes is useful to minimize the adverse drug reactions and toxicities in drug development process. Tox21 chemicals were tested for their effect on CYP enzyme activities by using P450-Glo (TM) screening systems (Promega Corporation, Madison, WI). These systems provide a luminescent method containing proluciferin substrates and are converted to luciferin products by CYP isozymes. The luciferin products formed are detected with a luciferin detection reagent, and the amount of light produced is proportional to CYP activity. P450-Glo (TM) CYP2C9 screening system (Catalog. No. V9790) was used to detect the compounds that interfere in CYP2C9 activity.
Tox21 Assay Protocol Summary: Two ul of enzyme-substrate mix was dispensed into medium binding white/solid 1536-well plates (Greiner Bio-One North America Inc., Monroe, NC) using a BioRaptr Flying Reagent Dispenser (FRD, Beckman Coulter, Brea, CA). […] The assay plates were incubated at room temperature for 10 min. Then 2 ul of NADPH regeneration solution was added to each well of the assay plates using an FRD and incubated at 37C for 1 h. The reaction was stopped by adding 4 ul of detection reagent using an FRD and after 20 min incubation at room temperature the luminescence signal was measured using a ViewLux plate reader (Perkin Elmer, Shelton, CT). Data were expressed as relative luminescence units.
On the % scale 0 is the no-effect control and ±100 the full control effect; potency means the concentration at half of the fitted maximal effect.

Sequence of Cytochrome P450 2C9 (Homo sapiens) (P11712 whole entry, looked up): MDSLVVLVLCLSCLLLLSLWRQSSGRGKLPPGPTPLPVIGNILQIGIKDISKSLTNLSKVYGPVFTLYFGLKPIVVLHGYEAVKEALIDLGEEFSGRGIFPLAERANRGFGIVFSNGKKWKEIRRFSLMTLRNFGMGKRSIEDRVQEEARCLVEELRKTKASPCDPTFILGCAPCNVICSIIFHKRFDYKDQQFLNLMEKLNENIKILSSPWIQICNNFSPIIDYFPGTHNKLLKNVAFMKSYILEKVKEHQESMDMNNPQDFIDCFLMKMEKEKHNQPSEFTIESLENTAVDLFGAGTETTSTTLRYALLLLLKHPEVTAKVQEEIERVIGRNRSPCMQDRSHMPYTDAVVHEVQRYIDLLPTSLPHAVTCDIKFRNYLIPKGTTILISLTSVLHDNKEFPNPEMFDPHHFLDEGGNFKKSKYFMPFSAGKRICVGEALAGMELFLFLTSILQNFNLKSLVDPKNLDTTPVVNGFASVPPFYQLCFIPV

For `NNc1nc(-c2ccc(N)cc2)cs1`, which Potency is on record?
The Potency was 31.7 µM (active).

`C=C(C)C(=O)OCC[N+](C)(C)C` was tested. Which “activity change, negative = inhibition” value did it give?
Its value is 13% [at 115 µM] (inactive).

How did the “activity change, negative = inhibition” value turn out when `CC(C)CCCCCCCCCCCCCCC(=O)O` was run?
Its value is -1.51% [at 115 µM] (inactive).

How did the “activity change, negative = inhibition” value turn out when `CC(=O)OCC(C)OC(C)=O` (stereo not given) was run?
Its value is -1.68% [at 115 µM] (inactive).

`CC(=O)SC[C@@H](Cc1ccccc1)C(=O)NCC(=O)OCc1ccccc1` was tested. Which Potency did it give?
Its Potency is 3.47 µM (active).

For `CCCCC(CC)COP(=O)(O)OCC(CC)CCCC` (stereo not given), which Potency is on record?
Its Potency is 22.5 µM (active) and 17.8 µM (active).

Which Potency does the source give for `NNC(=O)c1cccc(C(=O)NN)c1` here?
Its Potency is 35.6 µM (active).

`Oc1ccc(C2(c3ccc(O)cc3)CC3CC2C2CCCC32)cc1` (stereo not given) was tested. Which Potency did it give?
Its Potency is 38.4 µM (active).

How did the Potency turn out when `Cc1cc(N)c(S(=O)(=O)O)cc1Cl` was run?
The Potency was 28.6 µM (active).

With `CCN(CC)CCCC(C)Nc1c2ccc(Cl)cc2nc2ccc(OC)cc12` (stereo not given) as the molecule, how does the “activity change, negative = inhibition” value read?
The value was 13.4% (inactive).

Which “activity change, negative = inhibition” value does the source give for `CCCCCCCC(=O)[O-].CCCCCCCC(=O)[O-].[Zn+2]` here?
Its value is -15.8% (inactive).

Which Potency does the source give for `Cc1ccc(-n2nc(C(C)(C)C)cc2NC(=O)Nc2ccc(OCCN3CCOCC3)c3ccccc23)cc1` here?
Its Potency is 6.92 µM (active).

`Cc1cc(O)c(C(C)(C)C)cc1C(C)(C)C` was tested. Which Potency did it give?
Its Potency is 28.3 µM (active).

For `Clc1ccc(C(Cn2ccnc2)OCc2ccc(Sc3ccccc3)cc2)c(Cl)c1` (stereo not given), which Potency is on record?
Its Potency is 2.75 µM (active).

`NNc1nc(-c2ccccc2)cs1` was tested. Which Potency did it give?
Its Potency is 9.19 µM (active).

Which Potency does the source give for `Cc1ccc2oc(CN(Cc3ccccc3)C(=O)Nc3c(F)cc(F)cc3F)c(-c3ccc(Cl)cc3)c2c1` here?
Its Potency is 4.34 µM (active).

How did the Potency turn out when `O=C(NO)C1(NS(=O)(=O)c2ccc(Oc3ccc(F)cc3)cc2)CCOCC1` was run?
The Potency was 56.4 µM (active).

Which Potency does the source give for `N#CSc1ccc(N)c([N+](=O)[O-])c1` here?
The Potency was 40.2 µM (active).

How did the “activity change, negative = inhibition” value turn out when `Cc1cc(C2CCCCC2)n(O)c(=O)c1` was run?
Its value is -8.15% (inactive).

With `O=C(Nc1cccc([N+](=O)[O-])c1)c1cc2ccccc2cc1O` as the molecule, how does the Potency read?
Its Potency is 17.8 µM (active).

Which Potency does the source give for `O=CC=C(c1ccccc1)c1ccccc1` here?
The Potency was 20.2 µM (active).

For `O=C1C=CC(=O)N1`, which “activity change, negative = inhibition” value is on record?
The value was 0.298% [at 115 µM] (inactive).

Which “activity change, negative = inhibition” value does the source give for `C[n+]1ccn(Cc2ccccc2)c1` here?
The value was 6.05% [at 115 µM] (inactive).

For `CN1CCN(CCC(=O)N2c3ccccc3Sc3ccc(C(F)(F)F)cc32)CC1`, which “activity change, negative = inhibition” value is on record?
The value was -14% (inactive).

For `Nc1ccc2cc(S(=O)(=O)O)cc(O)c2c1N=Nc1ccccc1C(F)(F)F`, which Potency is on record?
Its Potency is 63.3 µM (active).

`c1cc(C(c2ccc(OCC3CO3)cc2)c2ccc(OCC3CO3)cc2)ccc1OCC1CO1` (stereo not given) was tested. Which Potency did it give?
Its Potency is 20 µM (active).

Which Potency does the source give for `CCC(Cl)C(Cl)C(Cl)CC(Cl)C(Cl)C(C)Cl` (stereo not given) here?
Its Potency is 7.96 µM (active).

For `Clc1ccccc1C(c1ccccc1)(c1ccccc1)n1ccnc1`, which Potency is on record?
Its Potency is 1.12 µM (active) and 1.1 µM (active).

Which “activity change, negative = inhibition” value does the source give for `Cc1ccc(O)c2ncccc12` here?
Its value is 3.67% (inactive).

With `C1CCCC1` as the molecule, how does the “activity change, negative = inhibition” value read?
Its value is -0.516% [at 115 µM] (inactive).

`C/C=C(\C)C(=O)OCc1ccccc1` was tested. Which “activity change, negative = inhibition” value did it give?
The value was -5.45% [at 115 µM] (inactive).

How did the Potency turn out when `Cc1cc(=O)oc2cc(N(C)C)ccc12` was run?
Its Potency is 44.8 µM (active).

With `Fc1ccc(C(c2ccc(F)cc2)N2CCN(C/C=C/c3ccccc3)CC2)cc1` as the molecule, how does the Potency read?
The Potency was 15.5 µM (active).

`CCOC(=O)O[C@]1(C(=O)OCCl)CC[C@H]2[C@@H]3CCC4=CC(=O)C=C[C@]4(C)[C@H]3[C@@H](O)C[C@@]21C` was tested. Which “activity change, negative = inhibition” value did it give?
The value was -17.2% (inactive).

`CSc1ccc(/C=C2/C(C)=C(CC(=O)O)c3cc(F)ccc32)cc1` was tested. Which Potency did it give?
Its Potency is 24.5 µM (active).

With `CC(C)(C)CC(C)(C)c1ccc(O)c(Cc2ccc(Cl)cc2Cl)c1` as the molecule, how does the Potency read?
Its Potency is 5.49 µM (active).

How did the Potency turn out when `CCCCc1oc2ccc(NS(C)(=O)=O)cc2c1C(=O)c1ccc(OCCCN(CCCC)CCCC)cc1` was run?
The Potency was 34.7 µM (active).

How did the Potency turn out when `CC(C)=CCOc1ccc(/C=C/C(=O)c2ccc(OCC=C(C)C)cc2OCC(=O)O)cc1` was run?
The Potency was 15.5 µM (active).

Which Potency does the source give for `CCOc1nc2cccc(C(=O)OC(C)OC(=O)OC3CCCCC3)c2n1Cc1ccc(-c2ccccc2-c2nn[nH]n2)cc1` (stereo not given) here?
Its Potency is 10 µM (active).

For `O=Cc1cc(O)ccc1Br`, which Potency is on record?
The Potency was 45.4 µM (active).
